# About 79,000 compounds went through this panel and 15% of them were active in at least one assay; those are over-represented in the sample as a whole. Values without a mark were called inactive. Activity calls are given as the source filed them. Cut-off read from the data, not from the text of the source: active = growth inhibition above about 70%; inactive = the rest.
# Key:
# [1] = NCI Yeast Anticancer Drug Screen. Data for the wt1 strain (AID 149);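 note: 0% = growth of vehicle-treated wt1 cultures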; conditions: S. cerevisiae wt1 strain (SPY 50644) growth inhibition, stronger effect = higher value
# Procedure, shortened: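 Compounds are added to wt1 yeast cultures. Growth is then measured. Inhibition is expressed relative to vehicle-treated controls.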
# [2] = NCI Yeast Anticancer Drug Screen. Data for the rad50EPP+ strain (AID 151);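 note: 0% = growth of vehicle-treated control cultures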; conditions: S. cerevisiae rad50 mutant strain, stronger effect = higher value
# Procedure, shortened: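 Measured: growth inhibition of rad50EPP+ yeast. Reference: vehicle-treated controls. Screen uses strains with defined genetic alterations in DNA damage repair or cell cycle control.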
# [3] = NCI Yeast Anticancer Drug Screen. Data for the rad50 strain (AID 155);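 note: 0% = growth of vehicle-only cultures of the same strain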; conditions: S. cerevisiae rad50 strain growth inhibition, stronger effect = higher value
# Procedure, shortened: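 Inhibition values express reduced yeast growth in compound-treated cultures relative to vehicle-treated controls.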
# [4] = NCI Yeast Anticancer Drug Screen. Data for the mec2-1 strain (AID 157); conditions: S. cerevisiae mec2-1 strain, stronger effect = higher value
# Procedure, shortened: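 Compounds were applied to mec2-1 yeast cells. Their growth was then compared with that of vehicle-treated cultures to give growth inhibition.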
# [5] = NCI Yeast Anticancer Drug Screen. Data for the rad14 strain (AID 159);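 note: 0% = growth of vehicle-treated control cultures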; conditions: S. cerevisiae rad14 strain growth inhibition, stronger effect = higher value
# Procedure, shortened: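 A mutant yeast strain defective in DNA damage repair is treated with compound; inhibition of its growth is scored against untreated, vehicle-exposed cultures.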
# [6] = NCI Yeast Anticancer Drug Screen. Data for the sgs1 mgt1 strain (AID 161);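 note: 0% = growth of cultures given vehicle only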; conditions: S. cerevisiae sgs1 mgt1 strain, stronger effect = higher value
# Procedure, shortened: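 Percent growth inhibition was derived by comparing compound-exposed mutant yeast with vehicle-exposed cultures. The strain carries alterations in DNA damage repair.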
# [7] = NCI Yeast Anticancer Drug Screen. Data for the CLN2oe strain (AID 163);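 note: 0% = growth of vehicle-only control cultures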; conditions: S. cerevisiae CLN2oe strain, stronger effect = higher value
# Procedure, shortened: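 Cells of an engineered yeast line with disturbed cell-cycle regulation are treated with compound. Inhibition of growth is then calculated relative to the vehicle-treated reference.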
# [8] = NCI Yeast Anticancer Drug Screen. Data for the cln2 rad14 strain (AID 165);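 note: 0% = growth equal to vehicle treated cultures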; conditions: S. cerevisiae cln2 rad14 strain, stronger effect = higher value
# Procedure, shortened: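 Strain: cln2 rad14 yeast, altered in cell cycle control and DNA damage repair. Read-out: growth inhibition vs vehicle.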
# [9] = NCI Yeast Anticancer Drug Screen. Data for the bub3 strain (AID 167); conditions: S. cerevisiae bub3 mutant strain, stronger effect = higher value
# Procedure, shortened: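 Steps: expose the mutant yeast strain to compound; grow alongside vehicle-treated cultures; measure growth; express inhibition against the vehicle cultures.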
# [10] = NCI Yeast Anticancer Drug Screen. Data for the wt2 strain (AID 169);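 note: 0% = growth of vehicle-treated yeast cultures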; conditions: S. cerevisiae wt2 strain growth inhibition, stronger effect = higher value
# Procedure, shortened: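 Growth of compound-treated yeast is measured and expressed as inhibition relative to vehicle-only controls.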
# [11] = NCI Yeast Anticancer Drug Screen. Data for the mlh1 strain (AID 171);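 note: 0% = growth of vehicle-treated control cultures of the same strain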; conditions: S. cerevisiae mlh1 strain growth inhibition, stronger effect = higher value
# Procedure, shortened: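 Test agents were incubated with yeast bearing a defined DNA damage repair or cell cycle control alteration; values are growth inhibition normalised to vehicle-treated cultures.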
# [12] = NCI Yeast Anticancer Drug Screen. Data for the sgs1 strain (AID 173);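 note: 0% = growth of vehicle-only control cultures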; conditions: S. cerevisiae sgs1 mutant, stronger effect = higher value
# Procedure, shortened: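 Strain with an altered DNA repair or cell cycle pathway exposed to compound. Growth then measured. Value = inhibition versus vehicle control.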
# [13] = NCI Yeast Anticancer Drug Screen. Data for the mlh1 rad18 strain (AID 175); conditions: S. cerevisiae mlh1 rad18 strain growth inhibition, stronger effect = higher value
# Procedure, shortened: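 A repair-deficient yeast strain is exposed to test compound, and growth is scored relative to vehicle-treated controls.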
# [14] = NCI Yeast Anticancer Drug Screen. Data for the rad18 strain (AID 177); conditions: S. cerevisiae rad18 mutant growth inhibition, stronger effect = higher value
# Procedure, shortened: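 DNA-repair-defective yeast; compound treatment; growth inhibition scored against vehicle.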
# [15] = NCI Yeast Anticancer Drug Screen. Data for the rad52 strain (AID 147);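 note: 0% = growth of vehicle-treated control cultures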; conditions: S. cerevisiae rad52 mutant growth inhibition, stronger effect = higher value
# Procedure, shortened: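 Growth of repair-deficient yeast cells was compared between compound-treated and vehicle-treated cultures to give percent inhibition.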
# [16] = at 5.0 µM (retest, dose inferred, filed as 0.5)
# [17] = at 50.0 µM (retest, dose inferred, filed as 5.0)
smiles,measurement,setting,value
CCCCC(CC)C(=O)Oc1ccc(C(=O)c2ccccc2)c(O)c1 (stereo unspecified),growth inhibition,[1]; at 1.2 µM,-13%
same,growth inhibition,[1]; at 3.7 µM,-17%
same,growth inhibition,[1]; at 11.0 µM,-15%
same,growth inhibition,[1]; at 33.0 µM,37%
same,growth inhibition,[1]; at 100.0 µM,98% (active)
same,growth inhibition,[2]; at 1.2 µM,8%
same,growth inhibition,[2]; at 3.7 µM,13%
same,growth inhibition,[2]; at 11.0 µM,20%
same,growth inhibition,[2]; at 33.0 µM,54%
same,growth inhibition,[2]; at 100.0 µM,88% (active)
same,growth inhibition,[3]; at 1.2 µM,7%
same,growth inhibition,[3]; at 3.7 µM,4%
same,growth inhibition,[3]; [16],50%
same,growth inhibition,[3]; at 11.0 µM,15%
same,growth inhibition,[3]; at 33.0 µM,56%
same,growth inhibition,[3]; [17],76% (active)
same,growth inhibition,[3]; at 50.0 µM,74.9% (active)
same,growth inhibition,[3]; at 100.0 µM,96% (active)
same,growth inhibition,[4]; at 1.2 µM,10%
same,growth inhibition,[4]; at 3.7 µM,15%
same,growth inhibition,[4]; [16],53%
same,growth inhibition,[4]; at 11.0 µM,19%
same,growth inhibition,[4]; at 33.0 µM,61%
same,growth inhibition,[4]; [17],79% (active)
same,growth inhibition,[4]; at 50.0 µM,75.2% (active)
same,growth inhibition,[4]; at 100.0 µM,98% (active)
same,growth inhibition,[5]; at 1.2 µM,-5%
same,growth inhibition,[5]; at 3.7 µM,-6%
same,growth inhibition,[5]; at 11.0 µM,-8%
same,growth inhibition,[5]; at 33.0 µM,29%
same,growth inhibition,[5]; at 100.0 µM,97% (active)
same,growth inhibition,[6]; [16],-32%
same,growth inhibition,[6]; [17],91% (active)
same,growth inhibition,[6]; at 50.0 µM,82% (active)
same,growth inhibition,[7]; at 1.2 µM,0%
same,growth inhibition,[7]; at 3.7 µM,17%
same,growth inhibition,[7]; at 11.0 µM,19%
same,growth inhibition,[7]; at 33.0 µM,50%
same,growth inhibition,[7]; at 100.0 µM,97% (active)
same,growth inhibition,[8]; [16],48%
same,growth inhibition,[8]; [17],88% (active)
same,growth inhibition,[8]; at 50.0 µM,65%
same,growth inhibition,[9]; at 1.2 µM,21%
same,growth inhibition,[9]; at 3.7 µM,27%
same,growth inhibition,[9]; [16],-1%
same,growth inhibition,[9]; at 11.0 µM,32%
same,growth inhibition,[9]; at 33.0 µM,69%
same,growth inhibition,[9]; [17],89% (active)
same,growth inhibition,[9]; at 50.0 µM,73% (active)
same,growth inhibition,[9]; at 100.0 µM,98% (active)
same,growth inhibition,[10]; at 1.2 µM,-18%
same,growth inhibition,[10]; at 3.7 µM,-7%
same,growth inhibition,[10]; at 11.0 µM,-4%
same,growth inhibition,[10]; at 33.0 µM,37%
same,growth inhibition,[10]; at 100.0 µM,97% (active)
same,growth inhibition,[11]; at 1.2 µM,-9%
same,growth inhibition,[11]; at 3.7 µM,-10%
same,growth inhibition,[11]; at 11.0 µM,3%
same,growth inhibition,[11]; at 33.0 µM,55%
same,growth inhibition,[11]; at 100.0 µM,97% (active)
same,growth inhibition,[12]; at 1.2 µM,10%
same,growth inhibition,[12]; at 3.7 µM,9%
same,growth inhibition,[12]; at 11.0 µM,20%
same,growth inhibition,[12]; at 33.0 µM,63%
same,growth inhibition,[12]; at 100.0 µM,97% (active)
same,growth inhibition,[13]; [16],38%
same,growth inhibition,[13]; [17],77% (active)
same,growth inhibition,[13]; at 50.0 µM,69.3%
same,growth inhibition,[14]; at 1.2 µM,-4%
same,growth inhibition,[14]; at 3.7 µM,0%
same,growth inhibition,[14]; at 11.0 µM,17%
same,growth inhibition,[14]; at 33.0 µM,53%
same,growth inhibition,[14]; at 100.0 µM,97% (active)
CC(=O)N1C(=O)/C(=C\C(=O)c2ccc([N+](=O)[O-])cc2)c2ccccc21,growth inhibition,[15]; at 1.2 µM,-14%
same,growth inhibition,[15]; at 3.7 µM,18%
same,growth inhibition,[15]; at 11.0 µM,53%
same,growth inhibition,[15]; at 33.0 µM,92% (active)
same,growth inhibition,[15]; at 100.0 µM,97% (active)
same,growth inhibition,[2]; at 1.2 µM,-12%
same,growth inhibition,[2]; at 3.7 µM,35%
same,growth inhibition,[2]; at 11.0 µM,4%
same,growth inhibition,[2]; at 33.0 µM,89% (active)
same,growth inhibition,[2]; at 100.0 µM,95% (active)
same,growth inhibition,[3]; at 1.2 µM,0%
same,growth inhibition,[3]; at 3.7 µM,-8%
same,growth inhibition,[3]; [16],41%
same,growth inhibition,[3]; at 11.0 µM,34%
same,growth inhibition,[3]; at 33.0 µM,93% (active)
same,growth inhibition,[3]; [17],98% (active)
same,growth inhibition,[3]; at 50.0 µM,85.5% (active)
same,growth inhibition,[3]; at 100.0 µM,95% (active)
same,growth inhibition,[4]; at 1.2 µM,-10%
same,growth inhibition,[4]; at 3.7 µM,13%
same,growth inhibition,[4]; [16],60%
same,growth inhibition,[4]; at 11.0 µM,28%
same,growth inhibition,[4]; at 33.0 µM,91% (active)
same,growth inhibition,[4]; [17],98% (active)
same,growth inhibition,[4]; at 50.0 µM,89.5% (active)
same,growth inhibition,[4]; at 100.0 µM,97% (active)
same,growth inhibition,[5]; at 1.2 µM,-8%
same,growth inhibition,[5]; at 3.7 µM,9%
same,growth inhibition,[5]; at 11.0 µM,31%
same,growth inhibition,[5]; at 33.0 µM,86% (active)
same,growth inhibition,[5]; at 100.0 µM,97% (active)
same,growth inhibition,[6]; [16],46%
same,growth inhibition,[6]; [17],98% (active)
same,growth inhibition,[6]; at 50.0 µM,88.8% (active)
same,growth inhibition,[7]; at 1.2 µM,-31%
same,growth inhibition,[7]; at 3.7 µM,4%
same,growth inhibition,[7]; at 11.0 µM,28%
same,growth inhibition,[7]; at 33.0 µM,51%
same,growth inhibition,[7]; at 100.0 µM,96% (active)
same,growth inhibition,[8]; [16],25%
same,growth inhibition,[8]; [17],66%
same,growth inhibition,[8]; at 50.0 µM,84.5% (active)
same,growth inhibition,[9]; at 1.2 µM,-33%
same,growth inhibition,[9]; at 3.7 µM,-11%
same,growth inhibition,[9]; [16],12%
same,growth inhibition,[9]; at 11.0 µM,22%
same,growth inhibition,[9]; at 33.0 µM,95% (active)
same,growth inhibition,[9]; [17],96% (active)
same,growth inhibition,[9]; at 50.0 µM,86.8% (active)
same,growth inhibition,[9]; at 100.0 µM,96% (active)
same,growth inhibition,[10]; at 1.2 µM,29%
same,growth inhibition,[10]; at 3.7 µM,55%
same,growth inhibition,[10]; at 11.0 µM,93% (active)
same,growth inhibition,[10]; at 33.0 µM,98% (active)
same,growth inhibition,[10]; at 100.0 µM,98% (active)
same,growth inhibition,[11]; at 1.2 µM,-8%
same,growth inhibition,[11]; at 3.7 µM,14%
same,growth inhibition,[11]; at 11.0 µM,67%
same,growth inhibition,[11]; at 33.0 µM,95% (active)
same,growth inhibition,[11]; at 100.0 µM,97% (active)
same,growth inhibition,[12]; at 1.2 µM,-13%
same,growth inhibition,[12]; at 3.7 µM,27%
same,growth inhibition,[12]; at 11.0 µM,66%
same,growth inhibition,[12]; at 33.0 µM,96% (active)
same,growth inhibition,[12]; at 100.0 µM,96% (active)
same,growth inhibition,[13]; [16],72% (active)
same,growth inhibition,[13]; [17],98% (active)
same,growth inhibition,[13]; at 50.0 µM,85.7% (active)
same,growth inhibition,[14]; at 1.2 µM,1%
same,growth inhibition,[14]; at 3.7 µM,26%
same,growth inhibition,[14]; at 11.0 µM,61%
same,growth inhibition,[14]; at 33.0 µM,90% (active)
same,growth inhibition,[14]; at 100.0 µM,97% (active)
